Laboratory results: PubChem BioAssay (NCATS)
Inconclusive results are not listed. The source made the active and inactive calls. Unless noted, calls follow the shape of the dose curve; as a rule, active = well fitted curve in the direction sought with a large enough effect; inconclusive = small, poorly fitted or top-dose-only effect, or another doubt; inactive = no such curve, though single readings can be large; an effect the other way counts as inactive or inconclusive.

Assays:
[1] = qHTS Assay for Lipid Storage Modulators (AID 1519; calls by dose curve; as to activity change, negative = inhibition: % is scaled to controls: 0 for no effect and ±100 for the full control effect); conditions: Drosophila S3 cells, BODIPY lipid droplet/cell ratio, laser cytometry, cells loaded with oleic acid
Summary of the method: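 Cells seeded at 5,000 per well were treated with compounds over a concentration series and loaded with oleic acid (400 uM, as added). Lipid droplet fluorescence (488 nm excitation, 500-530 nm channel) was read by laser-scanning cytometry and normalized to 20 uM Triacsin C.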

[2] = Validation of Assay for Modulators of Lamin A Splicing (AID 1459; active = well fitted curve in the direction sought with a large enough effect in the signal ratio; the % refers to the signal ratio;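 also: cells exposed to compound for two days before reading; 0% is about no effect; ratio rise marks activators and ratio drop marks inhibitors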); conditions: Lamin A splicing dual RFP/GFP fluorescence reporter; series mostly up to 9.22 µM
Summary of the method: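 S3 HeLa stably expressing lamin A-EGFP splicing minigene and DsRed2, 600 cells/well in Opti-MEM with 2% FBS, treated 48 h at 37C; laser-scanning cytometry gives GFP/RFP total intensity ratio; ancitabine positive control, 0.5% DMSO vehicle.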

[3] = target: DNA repair nuclease/redox regulator APEX1 (Homo sapiens) (UniProt P27695); assay: qHTS Validation Assay for Inhibitors of the Human Apurinic/apyrimidinic Endonuclease 1 (APE1) (AID 1705;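 also: TAMRA fluorescence gain over two minutes as APE1 cuts a quenched THF abasic duplex; % is scaled to controls: 0 for no effect and ±100 for the full control effect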); conditions: purified APE1 endonuclease activity, fluorescence, titration; series mostly up to 57.1 µM
DNA repair nuclease/redox regulator APEX1 (Homo sapiens), sequence (P27695 whole entry, looked up): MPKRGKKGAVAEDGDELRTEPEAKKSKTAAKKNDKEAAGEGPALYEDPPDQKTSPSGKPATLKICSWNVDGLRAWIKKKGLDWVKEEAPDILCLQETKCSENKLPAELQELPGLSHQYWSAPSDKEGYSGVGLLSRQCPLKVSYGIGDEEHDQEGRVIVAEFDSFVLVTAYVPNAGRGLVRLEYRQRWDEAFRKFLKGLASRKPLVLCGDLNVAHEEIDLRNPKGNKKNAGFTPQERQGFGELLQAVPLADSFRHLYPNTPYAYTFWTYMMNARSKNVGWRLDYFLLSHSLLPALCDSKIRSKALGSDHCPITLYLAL
Summary of the method: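 Fluorogenic double-stranded THF abasic-site substrate (5'-TAMRA/3'-BHQ-2), 50 nM final. Enzyme preincubated with compound 15 min at room temperature, then substrate added. Kinetic fluorescence (ex 525/em 598 nm) read three times at 60 s intervals; activity taken as third-minus-first read difference.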

[4] = Counterscreen for APE1 Inhibitors: Fluorescent Dye Displacement Validation Assay (AID 1707); conditions: fluorescent dye displacement from DNA; series mostly up to 57.1 µM;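 also: plate controls were ThO with dsDNA and no compound for no effect and ThO without dsDNA for full effect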
Summary of the method: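 Reaction mixture of 250 nM Thiazole Orange and 50 nM double-stranded abasic-site DNA was dispensed, compounds were pin-transferred, and fluorescence was read at endpoint (480 nm ex, 540 nm em). Reduced fluorescence indicated dye displacement by DNA binding.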

[5] = target: Endonuclease 4 (Escherichia coli (strain K12)) (UniProt P0A6C1); assay: Counterscreen for APE1 Inhibitors: qHTS Validation Assay for Inhibitors of Endonuclease IV (AID 1708); also: % is scaled to controls: 0 for no effect and ±100 for the full control effect; conditions: E. coli endonuclease IV, DNA cleavage fluorescence; series mostly up to 57.1 µM
Summary of the method: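 Measured as reaction progress, the fluorescence gain between first and third kinetic reads after adding 50 nM TAMRA/BHQ-2 THF duplex to 2 nM enzyme preincubated 15 min with compound; 2 mM MgCl2, pH 7.5.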

[6] = qHTS for differential inhibitors of proliferation of Plasmodium falciparum line 7G8 (AID 1815); conditions: Plasmodium falciparum 7G8 proliferation inhibition; series mostly up to 28.7 µM;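 also: parasite growth measured after three days of incubation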; also: potency is read from the fitted curve at half-maximal effect;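 as to activity change, negative = inhibition: plate controls were vehicle wells for no effect and reference inhibitor wells for full effect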
[7] = qHTS for differential inhibitors of proliferation of Plasmodium falciparum line GB4 (AID 1816); conditions: Potency: Plasmodium falciparum GB4 proliferation inhibition; series mostly up to 28.7 µM;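 also: parasite growth measured after 72 h incubation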; also: potency is read from the fitted curve at half-maximal effect;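 as to activity change, negative = inhibition: 0% = vehicle DMSO and -100% = reference inhibitor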
[8] = qHTS for differential inhibitors of proliferation of Plasmodium falciparum line 3D7 (AID 1876);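 also: parasite growth measured after three days of culture; 0% = vehicle wells and -100% = reference inhibitor wells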; conditions: P. falciparum 3D7 proliferation inhibition; series mostly up to 28.7 µM
[9] = qHTS for differential inhibitors of proliferation of Plasmodium falciparum line D10 (AID 1877); conditions: series mostly up to 28.7 µM;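 also: parasites grown with compound for 72 h before DNA staining; plate controls were vehicle wells for no effect and reference inhibitor wells for full effect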
[10] = qHTS for differential inhibitors of proliferation of Plasmodium falciparum line Dd2 (AID 1882); conditions: Potency: Plasmodium falciparum Dd2 proliferation inhibition; series mostly up to 28.7 µM;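 also: compound exposure of 72 h on infected erythrocytes; plate controls were DMSO vehicle for no effect and 0.29 µM artemisinin for full effect; nearly all actives have a fitted effect of over 65% in size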
Summary of the method: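 RBC culture, 0.3% parasitemia / 2.5% Hct final; cpd added by pin tool in DMSO; 72 h, 37 C, 5% CO2; lysis buffer + SYBR Green I, o/n RT dark; FI 485/535; norm. to artemisinin 0.29 uM and DMSO.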

[11] = qHTS for differential inhibitors of proliferation of Plasmodium falciparum line W2 (AID 1883); conditions: Potency: Plasmodium falciparum W2 proliferation inhibition; series mostly up to 28.7 µM;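 also: parasites grown with compound for 72 h before lysis and staining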; also: potency is read from the fitted curve at half-maximal effect;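 as to activity change, negative = inhibition: 0% = vehicle wells and -100% = control inhibitor wells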
[12] = qHTS for differential inhibitors of proliferation of Plasmodium falciparum line HB3 (AID 1886); conditions: Potency: Plasmodium falciparum HB3 proliferation inhibition; series mostly up to 28.7 µM;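 also: parasites grown with compound for 72 h before SYBR Green readout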; also: potency is read from the fitted curve at half-maximal effect;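 as to activity change, negative = inhibition: plate controls were vehicle for no effect and reference inhibitor for full effect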
[13] = target: Ferritin light chain (Equus caballus) (UniProt P02791); assay: qHTS Validation Assay for Identification of Novel General Anesthetics (AID 2323); conditions: horse apoferritin, anesthetic-site fluorescent probe displacement; series mostly up to 76.9 µM; also: % is scaled to controls: 0 for no effect and ±100 for the full control effect
Ferritin light chain (Equus caballus), sequence (P02791 2-175 limits assumed): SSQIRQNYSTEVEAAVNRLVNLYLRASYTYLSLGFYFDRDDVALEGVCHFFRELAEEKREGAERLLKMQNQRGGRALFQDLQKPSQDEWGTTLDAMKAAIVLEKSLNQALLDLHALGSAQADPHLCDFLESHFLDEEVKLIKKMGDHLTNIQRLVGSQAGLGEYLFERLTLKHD
Summary of the method: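 Horse-spleen apoferritin (10 uM) in PBS with 50% saturated 1-aminoanthracene; compounds pin-transferred, 10 min at room temperature. Fluorescence read at 380/535 nm, normalized to free 1-AMA and 1-AMA/apoferritin values; four-parameter Hill fit.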

[14] = target: ATP-dependent DNA helicase Q1 (Homo sapiens) (UniProt P46063); assay: qHTS Validation Assay for Inhibitors of RecQ-Like Dna Helicase 1 (RECQ1) (AID 2353); conditions: recombinant RECQ1 helicase DNA unwinding assay; series mostly up to 25.6 µM;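 also: plate controls were DMSO vehicle for no effect and enzyme-free control for full effect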
ATP-dependent DNA helicase Q1 (Homo sapiens), sequence (P46063 whole entry, looked up): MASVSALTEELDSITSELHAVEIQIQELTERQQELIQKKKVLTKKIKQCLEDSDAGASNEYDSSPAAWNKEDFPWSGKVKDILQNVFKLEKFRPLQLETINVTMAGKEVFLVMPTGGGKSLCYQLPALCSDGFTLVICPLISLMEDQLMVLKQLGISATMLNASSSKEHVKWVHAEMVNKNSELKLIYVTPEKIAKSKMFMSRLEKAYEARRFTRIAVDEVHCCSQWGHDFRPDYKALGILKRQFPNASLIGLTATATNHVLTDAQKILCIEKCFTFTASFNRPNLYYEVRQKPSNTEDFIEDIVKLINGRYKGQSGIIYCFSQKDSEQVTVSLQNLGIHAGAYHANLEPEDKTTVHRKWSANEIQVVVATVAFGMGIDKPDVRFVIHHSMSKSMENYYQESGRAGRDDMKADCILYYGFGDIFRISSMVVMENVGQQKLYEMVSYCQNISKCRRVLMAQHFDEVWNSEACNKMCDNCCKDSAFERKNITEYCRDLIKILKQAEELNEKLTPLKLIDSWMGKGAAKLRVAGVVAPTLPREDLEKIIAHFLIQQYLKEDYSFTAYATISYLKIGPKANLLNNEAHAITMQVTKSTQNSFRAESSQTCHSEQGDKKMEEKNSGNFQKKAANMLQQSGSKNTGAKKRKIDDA
Summary of the method: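 RECQ1T1 50 nM; forked duplex (20 bp + 30-nt ss tails) 200 nM, ATP 2 mM final; pH 8.0, 2 mM MgCl2, 2.5 ug/ml poly(dI-dC); 15 min compound preincubation; discontinuous kinetic read over 2 h at RT.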

[15] = Validation screen for small molecules that induce DNA re-replication in MCF 10A normal breast cells (AID 463097); conditions: MCF 10A cells, DNA re-replication phenotype imaging; series mostly up to 46.1 µM; also: 0% is about no effect; nearly all actives have a fitted effect of over 60% in size
Summary of the method: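 MCF 10A cells exposed to compound 48 hr at 37 C, 5% CO2, then Hoechst-stained 40 min. Laser-scanning imaging of nuclear DNA content (405 nm ex, 500-530 nm em); re-replication scored as rise in nuclei with elevated fluorescence intensity.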

[16] = measured here: cell count channel max response
[17] = measured here: lipid channel max response

With `O=C(O)CCC(=O)c1ccc(-c2ccccc2)cc1` the activity change, negative = inhibition ([1]; at 25.7 µM (top of the series)) was 2.12% (inactive), the max response [1, 16] was -6.39% and the max response [1, 17] was -2.43%.

In the case of `N#Cc1ccc2c(c1)N(CCCN1CCC(O)CC1)c1ccccc1S2`, the activity change, negative = inhibition ([1]; at 57.5 µM (top of the series)) is reported as 6.36% (inactive), the max response [1, 16] is reported as 2.04% and the max response [1, 17] is reported as 8.33%.

With `CC(=O)Nc1ccc(OC(=O)c2ccccc2O)cc1` the activity change, negative = inhibition ([1]; at 57.5 µM (top of the series)) was 5.77% (inactive), the max response [1, 16] was 14.6% and the max response [1, 17] was 24.9%.

With `C=CC(C)(O)CC/C=C(\C)CCC=C(C)C` (centres undefined) the activity change, negative = inhibition ([1]; at 57.5 µM (top of the series)) was 0.625% (inactive), the max response [1, 16] was 5.67% and the max response [1, 17] was 8.64%.

For `CC(=O)Oc1cccc2c1C(=O)c1c(OC(C)=O)cc(C(=O)O)cc1C2=O`, the activity change, negative = inhibition ([1]; at 57.5 µM (top of the series)) was 13.8% (inactive), the max response [1, 16] was 25.9% and the max response [1, 17] was 41.9%.

In the case of `O=c1[nH]c(=O)n([C@H]2C[C@H](O)[C@@H](CO)O2)cc1/C=C/Br`, the outcome [2] is reported as “inactive”, the outcome [3] is reported as “inactive” and the outcome [4] is reported as “inactive”. For the same compound, the outcome [5] was “inactive”, the Potency [6] was “inactive” and the Potency [7] was “inactive”. For the same compound, the outcome [8] was “inactive”, the outcome [9] was “inactive” and the Potency [10] was “inactive”. The Potency [11] was “inactive”, the Potency [12] was “inactive” and the outcome [13] was “inactive”. The outcome [14] was “inactive” and the outcome [15] was “inactive”.

In the case of `CC(=O)Oc1cccc(C(=O)O)c1OC(C)=O`, the activity change, negative = inhibition ([1]; at 57.5 µM (top of the series)) is reported as 4.19% (inactive), the max response [1, 16] is reported as 10.5% and the max response [1, 17] is reported as 12%.

With `O=C(CCCCCCCCCCCCC1CCCC1)Nc1ccc(S(=O)(=O)c2ccc(NC(=O)CCCCCCCCCCCCC3CCCC3)cc2)cc1` the activity change, negative = inhibition ([1]; at 57.5 µM (top of the series)) was 10% (inactive), the max response [1, 16] was 14.8% and the max response [1, 17] was 25.4%.

For `O=C1c2ccccc2C(=O)c2c1ccc(O)c2O`, the activity change, negative = inhibition ([1]; at 57.5 µM (top of the series)) was 15% (inactive), the max response [1, 16] was 2.35% and the max response [1, 17] was 20.3%.

With `CCCOc1cc(N)ccc1C(=O)OCCN(CC)CC` the activity change, negative = inhibition ([1]; at 25.7 µM (top of the series)) was -0.11% (inactive), the max response [1, 16] was -10.4% and the max response [1, 17] was -6.99%.

With `O=C(O)Cc1cc(I)c(Oc2ccc(O)c(I)c2)c(I)c1` the activity change, negative = inhibition ([1]; at 25.7 µM (top of the series)) was -0.457% (inactive), the max response [1, 16] was 2.07% and the max response [1, 17] was 0.793%.

In the case of `CN1CCc2c(c3ccccc3n2Cc2ccccc2)C1`, the activity change, negative = inhibition ([1]; at 25.7 µM (top of the series)) is reported as -1.45% (inactive), the max response [1, 16] is reported as 1.19% and the max response [1, 17] is reported as 1.48%.

In the case of `COc1cc(S(C)=O)ccc1-c1nc2ncccc2[nH]1` (centres undefined), the activity change, negative = inhibition ([1]; at 25.7 µM (top of the series)) is reported as 0.171% (inactive), the max response [1, 16] is reported as -21.2% and the max response [1, 17] is reported as -18.4%.

With `CC(C)c1nc(N(C)S(C)(=O)=O)nc(-c2ccc(F)cc2)c1/C=C/C(O)CC(O)CC(=O)O` (centres undefined) the activity change, negative = inhibition ([1]; at 57.5 µM (top of the series)) was 2.85% (inactive), the max response [1, 16] was 4.28% and the max response [1, 17] was 9.26%.

With `CCCc1nc(C(C)(C)O)c(C(=O)OCc2oc(=O)oc2C)n1Cc1ccc(-c2ccccc2-c2nn[nH]n2)cc1` the activity change, negative = inhibition ([1]; at 57.5 µM (top of the series)) was 8.57% (inactive), the max response [1, 16] was 19.2% and the max response [1, 17] was 29.3%.

In the case of `CC1(C)S[C@@H]2[C@H](NC(=O)C3(N)CCCCC3)C(=O)N2[C@H]1C(=O)O`, the activity change, negative = inhibition ([1]; at 25.7 µM (top of the series)) is reported as -0.399% (inactive), the max response [1, 16] is reported as 10.5% and the max response [1, 17] is reported as 9.76%.

In the case of `Cc1cc(C)c(NC(=O)C[C@H](CC(=O)O)c2cccc3ccccc23)c(C(=O)N2CCC3(CCCC3)CC2)c1`, the outcome [2] is reported as “inactive”, the outcome [3] is reported as “inactive” and the outcome [4] is reported as “inactive”. The outcome [5] was “inactive”, the Potency [6] was 12.6 µM (active) and the Potency [7] was 11.2 µM (active). For the same compound, the Potency [11] was 11.2 µM (active), the Potency [12] was 14.1 µM (active) and the outcome [13] was “inactive”. The outcome [14] was “inactive” and the outcome [15] was “inactive”.

For `Cc1ncc(C[n+]2csc(CCO)c2C)c(N)n1`, the activity change, negative = inhibition ([1]; at 25.7 µM (top of the series)) was -1.32% (inactive), the max response [1, 16] was 9.62% and the max response [1, 17] was 7.5%.

For `CC[C@H]1OC(=O)[C@H](C)[C@@H](O[C@H]2C[C@@](C)(OC)[C@@H](O)[C@H](C)O2)C(C)[C@@H](O[C@@H]2O[C@H](C)C[C@H](N(C)C)[C@@H]2O)[C@](C)(OC)C[C@@H](C)C(=O)[C@H](C)[C@@H](O)[C@]1(C)O` (some centres undefined), the activity change, negative = inhibition ([1]; at 57.5 µM (top of the series)) was 7.44% (inactive), the max response [1, 16] was 9.53% and the max response [1, 17] was 18.8%.

For `N[C@H](CC(=O)O)C(=O)O`, the activity change, negative = inhibition ([1]; at 57.5 µM (top of the series)) was -1.19% (inactive), the max response [1, 16] was -13% and the max response [1, 17] was -12.9%.

For `O=C1NCCN1c1ncc([N+](=O)[O-])s1`, the activity change, negative = inhibition ([1]; at 25.7 µM (top of the series)) was -0.923% (inactive), the max response [1, 16] was 0.859% and the max response [1, 17] was -3.74%.

For `CNC(=O)c1c(I)c(C(=O)NCC(=O)Nc2c(I)c(C(=O)O)c(I)c(C(=O)NCCO)c2I)c(I)c(N(C)C(C)=O)c1I`, the activity change, negative = inhibition ([1]; at 25.7 µM (top of the series)) was -2.02% (inactive), the max response [1, 16] was -4.35% and the max response [1, 17] was -10.2%.

With `CC1CCC(NC(=O)N(CCCl)N=O)CC1` (centres undefined) the activity change, negative = inhibition ([1]; at 57.5 µM (top of the series)) was 0.815% (inactive), the max response [1, 16] was 10.3% and the max response [1, 17] was 12.2%.

With `CC1CCCC(C)N1NC(=O)c1ccc(Cl)c(S(N)(=O)=O)c1` (centres undefined) the activity change, negative = inhibition ([1]; at 57.5 µM (top of the series)) was 2.67% (inactive), the max response [1, 16] was 17.3% and the max response [1, 17] was 23.6%.

For `CC(=O)[C@H]1CC[C@H]2[C@@H]3C=CC4=CC(=O)CC[C@@]4(C)[C@H]3CC[C@]12C`, the activity change, negative = inhibition ([1]; at 25.7 µM (top of the series)) was -2.63% (inactive), the max response [1, 16] was -13.1% and the max response [1, 17] was -17%.
